HP1b chromo inh = blocks HP1-beta chromodomain binding to methylated histone tails; Potency, µM (series often up to 114 µM), for inactives: at the top dose activity change, negative = inhibition, hits mostly inhibitors; hit rate 0.56% among 390,000; AlphaScreen HP1-beta / biotin-H3K9me3 peptide binding; P83916; also: nearly all actives have a fitted effect of over 70% in size
Target sequence (P83916 whole entry, looked up): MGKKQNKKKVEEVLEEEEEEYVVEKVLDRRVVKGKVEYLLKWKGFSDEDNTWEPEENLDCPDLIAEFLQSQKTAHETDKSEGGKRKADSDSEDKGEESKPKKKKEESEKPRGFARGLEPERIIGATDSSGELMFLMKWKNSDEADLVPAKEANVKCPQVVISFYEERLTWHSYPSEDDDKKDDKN
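Compound inhibition of the preformed complex between 50 nM HP1-beta and 50 nM biotinylated H3K9me3 peptide was read by AlphaScreen. Buffer was PBS pH 7.4 with 0.01% Tween-20. Incubations ran 30 min at room temperature, with 10 ug/mL donor/acceptor beads.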
BAZ2B block = blocks human BAZ2B; AlphaScreen BAZ2B-H3K14Ac peptide displacement; Potency, µM (top dose mostly 114 µM), for inactives: at the top dose activity change, negative = inhibition, usual class: inhibitors; hit rate 4.4% among 360,000; AID 504333; also: % is scaled to controls: 0 for no effect and ±100 for the full control effect; nearly all actives have a fitted effect of over 60% in size
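In this displacement format the biotinylated H3(5-23) peptide acetylated at Lys14 serves as ligand at 50 nM, with BAZ2B at 50 nM in PBS pH 7.4 containing 0.01% Tween-20. Donor and acceptor beads are 10 ug/mL final.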
ALOX12 inh = inhibitors of human 12S-lipoxygenase ALOX12; purified 12hLO, xylenol orange hydroperoxide absorbance; AID 1671190; Potency, µM (highest dose often 108 µM), without a hit: at the top dose activity change, negative = inhibition, hits mostly inhibitors; P18054; hit rate 1.1% among 580,000; also: % is scaled to controls: 0 for no effect and ±100 for the full control effect
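Purified human 12hLO at 150 nM in 25 mM Hepes, 0.01% Triton X-100, pH 7.0, preincubated 15 min at room temperature with compound. Reaction started with 40 uM arachidonic acid, 30 min at room temperature. Hydroperoxide measured by Fe-xylenol orange, 573/405 nm absorbance ratio.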
PLK1 PBD inh = PLK1 (human) polo-box domain binding inhibition | P53350 | Plk1 PBD binding of FITC phosphopeptide, fluorescence polarization | Potency, µM, for the others: max response, negative = inhibition, most hits filed as inhibitors | hit rate 2.8% among 360,000 | AID 720504; also: series mostly up to about 57 µM; % is scaled to controls: 0 for no effect and ±100 for the full control effect; nearly all actives have a fitted effect of over 65% in size
G9a inh = G9a (human) methyltransferase inhibition | Q96KQ7 | G9a H3K9 monomethylation, AlphaScreen, 2 h | Potency, µM (series often up to 102 µM), inactives show at the highest dose activity, negative = inhibition, most hits filed as inhibitors | hit rate 8.8% among 350,000; also: % is scaled to controls: 0 for no effect and ±100 for the full control effect; nearly all actives have a fitted effect of over 75% in size
Target sequence (Q96KQ7 913-1193 limits assumed): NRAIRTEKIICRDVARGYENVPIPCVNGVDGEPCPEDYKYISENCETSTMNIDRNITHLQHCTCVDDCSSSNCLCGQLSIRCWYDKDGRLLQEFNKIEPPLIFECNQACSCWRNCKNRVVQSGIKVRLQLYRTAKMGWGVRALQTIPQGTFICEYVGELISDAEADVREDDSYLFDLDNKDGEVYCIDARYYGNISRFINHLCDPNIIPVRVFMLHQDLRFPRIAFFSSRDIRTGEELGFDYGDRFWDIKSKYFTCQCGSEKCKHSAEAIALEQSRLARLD
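G9a (20 nM) preincubated 15 min RT with compounds, then 500 nM biotinylated H3K9 peptide and 20 uM SAM added; 2 h RT reaction. Monomethyl-H3K9 product detected by AlphaScreen with anti-H3K9me1 antibody, streptavidin donor and anti-rabbit IgG acceptor beads.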
JMJD2A Tudor = inhibitors of human JMJD2A Tudor domain | O75164 | AlphaScreen JMJD2A-Tudor / H3K4me3 peptide binding | Potency, µM (series often up to 114 µM), for the others: top-dose activity change, negative = inhibition, actives largely listed as inhibitors | hit rate 4.4% among 390,000 | AID 504339; also: % is scaled to controls: 0 for no effect and ±100 for the full control effect; nearly all actives have a fitted effect of over 50% in size
Numbers without * were called inactive; ? = inconclusive; nt = no result given; [ ] = dose if it differs, or a comment. In the library only some 9% were active in any assay of this set; here they are far more common. Calls follow the shape of the dose curve; as a rule, active = well fitted curve in the direction sought with a large enough effect; inconclusive = small, poorly fitted or top-dose-only effect, or another doubt; inactive = no such curve, though single readings can be large; an effect the other way counts as inactive or inconclusive. Potency is read from the fitted curve at half-maximal effect.

SMILES	HP1b chromo inh	BAZ2B block	ALOX12 inh	PLK1 PBD inh	G9a inh	JMJD2A Tudor
COC(=O)C1CCCCN1C(=O)c1cccc(OC2CCN(C(=O)C3CC3)CC2)c1 (stereo unspecified)	28%	0%	-8%	4%	10%	2%
O=C(NCCO)c1cccc2c1C(=O)c1ccccc1-2	31%	21%	-22%	-21%	?	-7%
O=C(Nc1ccccc1)C1=C(c2ccccc2)S(=O)(=O)CCS1(=O)=O	55%	-14%	-4%	5.3µM*	28µM*	-2%
COc1cccc(N2CCN(C(=O)CCCCCNc3nc(=S)[nH]c4ccccc34)CC2)c1	-3%	32µM*	-22%	0%	-46%	-33%
CNC(=S)N1N=C(c2ccc(Br)cc2)CC1c1ccc(Br)cc1 (stereo unspecified)	22%	-3%	?	0%	-11%[59 µM]	-27%
COc1ccccc1NS(=O)(=O)c1ccc2c(c1)n(C)c(=O)n2C	11%	?	8%[57.4 µM]	-11%	-6%[59 µM]	-1%
Cc1ccc(-c2nnn(CC(=O)Nc3nnc(C(C)C)s3)n2)cc1	0%	0%	-12%	27µM*	-3%	56µM*
Cc1nn(C(C)C(=O)NC2C(=O)N3C(C(=O)O)=C(CSc4nnnn4C)CSC23)cc1Cl (stereo unspecified)	41%	?	0%	-27%	?	-21%
O=[N+]([O-])c1ccc(O)c(/C=N/n2cnc3ccccc32)c1	-3%	-1%	-7%	-6%	11%[59 µM]	-21%
CCc1ccc(CNc2ccc3c(c2)ncn3C(C)(C)C)cc1	?	45µM*	0%	-7%	50µM*	63µM*
Cc1ccc(OCC(=O)NNC(=O)c2cc(C)[nH]n2)cc1	15%	2%	10%	-2%	-14%[59 µM]	?
CC(C)OCCCN1CN(S(=O)(=O)c2ccccc2)c2nc3ccccc3nc21	45%	?	?	-2%	32µM*	-6%
Oc1ccc(-c2csc(-c3cccnc3)n2)cc1O	79µM*	45µM*	10%	-16%	nt	7.1µM*
CCOC(=O)c1ccccc1NC(=O)Cn1cnc2c1c(=O)n(C)c(=O)n2C	20%	3%	49%	0%	-30%	3%
N#CCCn1cc(-c2csc(NC3CC3)n2)c2ccccc21	nt	nt	14µM*	nt	nt	nt
Cc1cc2nn(-c3ccccc3)nc2cc1NC(=O)Cc1ccc(Cl)cc1	29%	-20%	-16%	nt	14µM*	-9%
CN1CCN(C(=O)/C(=C/c2cn(C)c3ccccc23)NC(=O)c2ccccc2)CC1	3%	-10%	?	-20%	nt	-13%
O=C(NCc1ccco1)c1ccccc1Br	-23%	12%	2%	27µM*	9%[12.7 µM]	50µM*
COc1ccc([C@@H]2CC=C(C(=O)O)[C@H](c3cccc(Cl)c3)N2S(=O)(=O)c2ccccc2C)cc1	31%	-5%	-17%	-17%	-1%[2.33 µM]	-18%
O=C(Nc1cccnc1)C1=C(c2ccccc2)S(=O)(=O)CCO1	nt	nt	4%	nt	nt	nt
Oc1c(Br)cc(Br)cc1CNc1nccs1	31%	-1%	-38%	-20%	3%	7%
CC(C)c1ccccc1-n1c(SCC(=O)c2ccc3c(c2)NC(=O)CO3)nc2ccccc2c1=O	-3%	-11%	20%	-12%	40µM*	-26%
O=C(NCc1ccc(Cl)nc1)c1cnn2c1CN(C(=O)c1cccnc1)CC2	nt	nt	-1%[6.33 µM]	nt	nt	nt
COc1ccc(S(=O)(=O)N(C)C[C@H]2Oc3ccc(NC(=O)Nc4ccc(C(F)(F)F)cc4)cc3C(=O)N([C@H](C)CO)C[C@@H]2C)cc1	2%	nt	?	-11%	nt	-35%
Cc1nn(Cc2ccccc2)c(Cl)c1C(=O)NCc1ccc(C)n1C	8%	-28%	0%	-3%	?	-23%
COc1ccc(Cn2c(=O)[nH]c3cc(C(=O)Nc4ccc(N5CCN(C)CC5)cc4)ccc32)cc1	-38%	?	-5%	-8%	45µM*	?
COc1ccc2c(C)cc(SCC(=O)Nc3ccc(Cl)cn3)nc2c1	-11%	-25%	-19%	-11%	13µM*	-25%

High-throughput results (PubChem)
